Experimental data from PubChem BioAssay (NCATS).
Values joined by “and” are separate entries in the source; they are usually repeats but may differ in a detail not shown here. Equal values may be shown once. Inconclusive results are not listed. More than one record can exist for a structure, and the calls need not agree. Active and inactive are the calls of the source. Unless noted, calls come from the whole dose curve; as a rule, active = well fitted curve in the direction sought with a large enough effect; inconclusive = small, poorly fitted or top-dose-only effect, or another doubt; inactive = no such curve, though single readings can be large; an effect the other way counts as inactive or inconclusive.

What was measured:
[1] = target: Guanine nucleotide-binding protein G(i) subunit alpha-1 (Homo sapiens) (UniProt P63096); assay: qHTS Assay for Inhibitors of RGS12 GoLoco Motif Activity (Green Fluorophore) (AID 879);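 note: 0% = labeled peptide with Gαi1 and full inhibition = labeled peptide alone without protein; negative values mean loss of peptide binding seen as reduced polarization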
Chain of Guanine nucleotide-binding protein G(i) subunit alpha-1 (Homo sapiens) (P63096 whole entry, looked up): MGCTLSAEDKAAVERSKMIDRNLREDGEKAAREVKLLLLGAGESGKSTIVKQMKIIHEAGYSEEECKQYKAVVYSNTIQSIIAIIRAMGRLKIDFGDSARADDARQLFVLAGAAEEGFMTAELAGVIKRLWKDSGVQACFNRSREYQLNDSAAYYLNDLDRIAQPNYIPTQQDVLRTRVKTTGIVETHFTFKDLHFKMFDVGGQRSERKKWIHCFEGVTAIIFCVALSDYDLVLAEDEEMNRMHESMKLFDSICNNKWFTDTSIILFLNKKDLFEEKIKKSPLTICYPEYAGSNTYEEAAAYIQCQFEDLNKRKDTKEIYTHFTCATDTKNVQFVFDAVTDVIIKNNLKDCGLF
Procedure, shortened: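 Fluorescence polarization assay: 50 nM Gαi1 with 10 nM FITC-labeled RGS12 GoLoco peptide in 10 mM Tris pH 7.5, 150 mM NaCl, 0.1 mM GDP, 0.05% NP40, 10 min at room temperature with compound.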

[2] = target: Cytochrome P450 2C9 (Homo sapiens) (UniProt P11712); assay: qHTS Assay for Inhibitors and Substrates of Cytochrome P450 2C9 (AID 883); note: nearly all actives have a fitted effect of over 60% in size; note: potency is the fitted concentration of half-maximal effect
Chain of Cytochrome P450 2C9 (Homo sapiens) (P11712 whole entry, looked up): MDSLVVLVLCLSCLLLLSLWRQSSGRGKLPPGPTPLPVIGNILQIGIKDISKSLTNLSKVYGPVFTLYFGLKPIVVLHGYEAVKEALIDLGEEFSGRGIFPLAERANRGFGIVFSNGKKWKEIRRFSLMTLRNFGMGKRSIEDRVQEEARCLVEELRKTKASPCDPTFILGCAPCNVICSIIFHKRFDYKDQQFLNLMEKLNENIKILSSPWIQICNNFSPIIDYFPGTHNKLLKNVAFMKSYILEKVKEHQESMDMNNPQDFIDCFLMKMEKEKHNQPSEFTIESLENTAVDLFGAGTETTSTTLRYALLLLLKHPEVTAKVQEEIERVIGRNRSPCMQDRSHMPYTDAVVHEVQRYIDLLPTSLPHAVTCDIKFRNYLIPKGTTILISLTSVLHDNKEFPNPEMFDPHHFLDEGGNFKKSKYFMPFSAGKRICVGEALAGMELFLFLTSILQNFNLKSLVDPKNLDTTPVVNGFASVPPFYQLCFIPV
Procedure, shortened: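 Signal: luciferase luminescence reporting luciferin produced by CYP2C9. Conditions: 10nM enzyme, Luciferin-H 100uM at KM, 25mM KPO4, 37C, 60 min NADPH-driven reaction. Reference: 57uM sulphaphenazole as 100% inhibition.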

[3] = target: Cytochrome P450 3A4 (Homo sapiens) (UniProt P08684); assay: qHTS Assay for Inhibitors and Substrates of Cytochrome P450 3A4 (AID 884); note: nearly all actives have a fitted effect of over 50% in size; note: potency is the fitted concentration of half-maximal effect
Chain of Cytochrome P450 3A4 (Homo sapiens) (P08684 whole entry, looked up): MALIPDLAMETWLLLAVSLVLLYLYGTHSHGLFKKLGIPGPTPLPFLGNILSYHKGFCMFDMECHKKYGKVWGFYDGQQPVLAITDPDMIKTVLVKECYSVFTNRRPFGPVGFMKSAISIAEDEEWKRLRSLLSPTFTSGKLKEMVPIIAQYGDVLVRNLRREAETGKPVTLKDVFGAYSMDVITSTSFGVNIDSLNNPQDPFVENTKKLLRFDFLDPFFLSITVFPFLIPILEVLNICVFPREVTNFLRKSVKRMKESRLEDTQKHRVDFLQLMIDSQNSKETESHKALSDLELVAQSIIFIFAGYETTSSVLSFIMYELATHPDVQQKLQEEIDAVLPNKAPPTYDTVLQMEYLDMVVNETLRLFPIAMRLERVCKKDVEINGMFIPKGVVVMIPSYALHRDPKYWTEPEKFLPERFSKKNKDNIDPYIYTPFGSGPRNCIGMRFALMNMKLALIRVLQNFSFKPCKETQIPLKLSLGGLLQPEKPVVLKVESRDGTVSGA
Procedure, shortened: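 20 nM human CYP3A4 with 25 uM Luciferin-PPXE (at KM) in 200 mM KPO4, preincubated 10 min with compound; NADPH regeneration started a 60 min RT reaction. Luciferin detected by luminescence, normalized to 57 uM ketoconazole as full inhibition.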

[4] = target: Cytochrome P450 3A4 (Homo sapiens) (UniProt P08684); assay: qHTS Assay for Activators of Cytochrome P450 3A4 (AID 885); note: nearly all actives have a fitted effect of over 65% in size
Procedure, shortened: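 Steps: enzyme/substrate mix dispensed; compound added, 10 min RT; NADPH regeneration solution added, 60 min RT; luciferin detection buffer stops reaction; 20 min later luminescence measured.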

[5] = target: Cytochrome P450 2D6 (Homo sapiens) (UniProt P10635); assay: qHTS Assay for Inhibitors and Substrates of Cytochrome P450 2D6 (AID 891); note: nearly all actives have a fitted effect of over 60% in size; note: potency is the fitted concentration of half-maximal effect
Chain of Cytochrome P450 2D6 (Homo sapiens) (P10635 whole entry, looked up): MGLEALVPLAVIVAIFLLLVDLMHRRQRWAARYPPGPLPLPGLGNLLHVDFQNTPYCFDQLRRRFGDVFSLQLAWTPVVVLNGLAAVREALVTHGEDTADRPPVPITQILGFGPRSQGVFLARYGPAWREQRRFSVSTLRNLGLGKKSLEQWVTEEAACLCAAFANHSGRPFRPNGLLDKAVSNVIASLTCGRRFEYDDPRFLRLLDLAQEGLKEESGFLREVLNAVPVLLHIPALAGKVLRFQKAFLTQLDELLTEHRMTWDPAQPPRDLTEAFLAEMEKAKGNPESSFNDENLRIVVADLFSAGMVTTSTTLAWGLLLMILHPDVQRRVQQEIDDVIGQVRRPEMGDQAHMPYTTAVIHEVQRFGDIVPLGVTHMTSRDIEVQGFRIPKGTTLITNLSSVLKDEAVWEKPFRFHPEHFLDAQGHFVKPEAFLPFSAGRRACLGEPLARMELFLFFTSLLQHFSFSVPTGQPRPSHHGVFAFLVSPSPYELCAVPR
Procedure, shortened: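 Human CYP2D6 (5 nM) with 30 uM Luciferin-ME EGE (at Km) in 100 mM KPO4, compound preincubated 10 min, then NADPH regeneration system for 60 min at room temperature. Luciferin read by luminescence; normalized to 1.43 uM quinidine.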

[6] = qHTS Assay for Identification of Small Molecule Antagonists for NFkB Signaling Pathway (AID 895; active = well fitted inhibition curve with a large enough effect in the signal ratio, with a control signal flat, not every such curve was filed as active; the % refers to the signal ratio; note: potency is the fitted concentration of half-maximal effect)
Procedure, shortened: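 ME-180 NFkB-bla cells (beta-lactamase under NFkB response element), plated overnight, treated with compound then 10 pM TNF alpha (about EC50) for 5 hrs at 37 C. LiveBLAzer FRET read at 460/530 nm emission, 405 nm excitation.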

[7] = target: Cytochrome P450 2C19 (Homo sapiens) (UniProt P33261); assay: qHTS Assay for Inhibitors and Substrates of Cytochrome P450 2C19 (AID 899); note: nearly all actives have a fitted effect of over 60% in size; note: potency is the fitted concentration of half-maximal effect
Chain of Cytochrome P450 2C19 (Homo sapiens) (P33261 whole entry, looked up): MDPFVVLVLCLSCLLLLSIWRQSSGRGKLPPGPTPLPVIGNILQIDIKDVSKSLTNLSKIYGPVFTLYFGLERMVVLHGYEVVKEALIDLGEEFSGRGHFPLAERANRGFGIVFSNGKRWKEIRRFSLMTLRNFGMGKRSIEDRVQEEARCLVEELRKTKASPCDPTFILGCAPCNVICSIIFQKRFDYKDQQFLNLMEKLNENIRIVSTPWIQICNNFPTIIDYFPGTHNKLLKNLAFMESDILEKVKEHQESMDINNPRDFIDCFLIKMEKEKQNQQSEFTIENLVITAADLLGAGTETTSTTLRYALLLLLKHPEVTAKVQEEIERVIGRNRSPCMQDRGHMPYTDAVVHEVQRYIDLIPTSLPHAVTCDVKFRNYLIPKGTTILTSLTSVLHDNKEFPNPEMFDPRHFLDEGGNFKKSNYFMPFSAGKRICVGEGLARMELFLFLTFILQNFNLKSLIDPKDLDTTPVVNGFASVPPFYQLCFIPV
Procedure, shortened: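 Signal comes from luciferase acting on luciferin released by CYP2C19-mediated hydroxylation of Luciferin-H EGE, 10uM (KM). Assay mix: 5nM enzyme, 50mM KPO4; 60 min at 37C with NADPH regeneration. Data normalized against 57uM ketoconazole.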

[8] = qHTS Assay for Identification of Small Molecule Agonists for Thrombopoietin (TPO) Signaling Pathway (AID 917); note: % is set by controls: 0 for no effect and ±100 for the full control effect
Procedure, shortened: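 Luminescence from a Glycoprotein IIb promoter–driven luciferase reporter served as read-out in murine Ba/F3 cells carrying the human TPO receptor. Cells, deprived of IL-3 overnight, received compounds with 26 pM TPO and were incubated 24 hrs at 37 C.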

[9] = target: Muscarinic acetylcholine receptor M1 (Rattus norvegicus) (UniProt P08482); assay: qHTS Assay for Antagonists of Acetylcholine Muscarinic M1 Receptor: Kinetic Measurement of Intracellular Calcium Response (AID 943);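 note: Fluo-4 calcium signal as peak divided by basal fluorescence over 4 min; series mostly up to about 35 µM; nearly all actives have a fitted effect of over 75% in size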
Chain of Muscarinic acetylcholine receptor M1 (Rattus norvegicus) (P08482 whole entry, looked up): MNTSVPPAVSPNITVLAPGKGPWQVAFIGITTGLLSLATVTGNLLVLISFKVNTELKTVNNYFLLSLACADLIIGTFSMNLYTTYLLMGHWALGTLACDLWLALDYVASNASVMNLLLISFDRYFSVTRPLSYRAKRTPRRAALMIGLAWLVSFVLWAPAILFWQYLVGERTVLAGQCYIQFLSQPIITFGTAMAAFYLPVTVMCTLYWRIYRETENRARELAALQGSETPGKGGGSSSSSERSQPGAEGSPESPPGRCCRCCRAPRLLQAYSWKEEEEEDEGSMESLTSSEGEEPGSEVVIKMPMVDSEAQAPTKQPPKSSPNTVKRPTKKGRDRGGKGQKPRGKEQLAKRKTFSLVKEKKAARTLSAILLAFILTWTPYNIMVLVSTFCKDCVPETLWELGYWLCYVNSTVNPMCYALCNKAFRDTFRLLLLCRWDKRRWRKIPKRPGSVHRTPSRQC
Procedure, shortened: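 CHO cells stably expressing rat M1 were loaded with no-wash Fluo-4 dye for 1 h at 37C, pre-incubated 10 min with compound, then challenged with EC80 carbachol (100 nM final); kinetic calcium read 4 min, peak/basal ratio.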

[10] = target: Pyruvate kinase (Leishmania mexicana) (UniProt Q27686); assay: qHTS Validation Assay for Inhibitors of Leishmania Mexicana Pyruvate Kinase (AID 945);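 note: 0% = DMSO only neutral control wells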
Chain of Pyruvate kinase (Leishmania mexicana) (Q27686 2-499 E452W): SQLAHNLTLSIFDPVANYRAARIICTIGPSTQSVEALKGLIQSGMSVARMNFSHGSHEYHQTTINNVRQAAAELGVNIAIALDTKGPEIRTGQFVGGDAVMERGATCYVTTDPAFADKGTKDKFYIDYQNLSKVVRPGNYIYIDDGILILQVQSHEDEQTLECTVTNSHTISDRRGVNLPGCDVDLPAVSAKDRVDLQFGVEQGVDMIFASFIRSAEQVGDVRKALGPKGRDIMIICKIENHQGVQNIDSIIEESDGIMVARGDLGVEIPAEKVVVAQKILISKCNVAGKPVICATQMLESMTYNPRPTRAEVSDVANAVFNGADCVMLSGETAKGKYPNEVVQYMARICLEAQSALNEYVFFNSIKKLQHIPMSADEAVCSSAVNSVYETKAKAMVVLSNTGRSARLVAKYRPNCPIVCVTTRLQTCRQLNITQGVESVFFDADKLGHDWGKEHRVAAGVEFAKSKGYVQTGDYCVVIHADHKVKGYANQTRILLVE
Procedure, shortened: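 Purified LmPYK (E451W mutant, 0.2 nM) was incubated 1 h at room temperature with 0.5 mM PEP and 0.1 mM ADP in 50 mM imidazole pH 7.2, 50 mM KCl, 7 mM MgCl2; ATP formed was read by PKLight luminescence, normalized to DMSO wells.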

[11] = Confirmation and Secondary Assay for Modulators of Hemoglobin Beta Chain Splicing at IVS2 654 locus (AID 910);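 note: HeLa cells stably carrying EGFP split by mutant beta-globin IVS2-654 intron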;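 note: potency is the fitted concentration of half-maximal effect; potency of activators that raise GFP signal by restoring correct splicing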
Procedure, shortened: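 HeLa cells stably expressing EGFP interrupted by β-globin IVS2-654 intron, seeded overnight in Opti-MEM/2% FCS, then treated 2 days at 37 °C. Restored splicing read as total peak GFP intensity per well by laser scanning cytometry (488 nm excitation, 500–520 nm emission); 500 nM antisense PNA as control.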

[12] = Confirmation and Secondary Assay for Modulators of Hemoglobin Beta Chain Splicing at IVS2 705 locus (AID 930); note: potency is the fitted concentration of half-maximal effect;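 for activation: HeLa cells stably expressing the EGFP-705 splicing reporter; series mostly up to about 46 µM; % of control where 0% means no effect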
Procedure, shortened: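 Restored EGFP fluorescence after 2-day compound exposure reports splicing correction in IVS2-705 EGFP reporter HeLa cells; positive control was 500 nM splice-blocking PNA oligo. Signal measured as well total peak GFP intensity (488 nm excitation).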

[13] = Cellular Toxicity (caspase-3) Hek293 (AID 664);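 note: cells exposed to compound for 16 h at 37 °C before readout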
Procedure, shortened: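 HEK293 cells were exposed to compounds in complete medium for 16 hr at 37 °C, then caspase-3/7 activity was read by Caspase-Glo 3/7 luminescence after 20 min at room temperature. Data normalized to DMSO and 100 uM tamoxifen; AC50 from Hill fits.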

[14] = Cellular Toxicity (caspase-3) N2a (AID 665);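 note: compound exposure lasted 16 h at 37 °C before readout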
Procedure, shortened: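 Mouse N2a neuroblastoma cells (1500/well) were treated with compounds for 16 h at 37 °C, then caspase-3/7 activity was read by Caspase-Glo luminescence after 1 h at room temperature. Data were normalized to DMSO and 10 uM staurosporine; AC50 from Hill fits.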

[15] = Cellular Toxicity (caspase-3) NIH 3T3 (AID 666);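 note: caspase signal read after 16 h compound exposure; 0% = DMSO basal and 100% = 100 µM tamoxifen stimulation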
Procedure, shortened: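 Mouse NIH 3T3 fibroblasts (1000 cells/well) were treated with compound for 16 hr at 37°C in complete medium; caspase-3/7 activity was read by Caspase-Glo luminescence. Normalized to DMSO and 100 uM tamoxifen; AC50 from Hill fits.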

[16] = Cellular Toxicity (caspase-3) Renal Proximal Tubule (AID 667);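 note: cells exposed to compound for 16 hours at 37 °C before detection; 0% = DMSO basal and 100% = 10 µM staurosporine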
Procedure, shortened: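 AC50 derived by standard Hill fit of concentration-response data, normalized between DMSO basal and 10 uM staurosporine as 100% stimulation. Cells: primary rat kidney proximal tubule, 16 h treatment at 37 °C.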

[17] = Cell Viability - LYMP2-001 (AID 921);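 note: cells exposed to compound for 24 h at 37 °C; nearly all actives have a fitted effect of over 70% in size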; note: potency is the fitted concentration of half-maximal effect
Procedure, shortened: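 Steps: seed 2500 lymphoblastoid cells/well; 5 hr, 37 C; add compound; 24 hr, 37 C; CellTiter-Glo reagent, 30 min room temperature; read luminescence. Concentration-response modeled by Hill equation for AC50.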

[18] = MultiTox-Fluor Cytotoxicity Assay - LYMP1-001 - Dead Cells (AID 946);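 note: 0% = DMSO and 100% = tetraoctylammonium bromide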
Procedure, shortened: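 Seed 2500 LYMP1-001 cells/well, incubate 5 hr at 37 C; add compound, 16 hr at 37 C; add MultiTox-Fluor reagent, 60 min RT; read dead-cell fluorescence Ex/Em=485/520. Normalize to DMSO and 15 uM tetraoctylammonium bromide.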

[19] = qHTS Assay for Identification of Small Molecule Agonists for Hypoxia Response Element Signaling Pathway (AID 914; active = well fitted activation curve with a large enough effect in the signal ratio, with a control signal flat, not every such curve was filed as active; the % refers to the signal ratio; note: % of control where 0% means no effect); settings: ME-180 (cervical carcinoma) HRE-bla reporter, beta-lactamase ratio, CoCl2, 17 h; activation: stronger effect = higher value
Procedure, shortened: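 AC50 values come from titration-series %Activity, taken as the 460/530nm ratio of CCF4 fluorescence (excitation 405nm). CellSensor HRE-bla ME-180 cells were treated 17 hours at 37 C with compound plus an EC50 level of CoCl2.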

CC(C)(Sc1ccc(CCN(CCCCC2CCCCC2)C(=O)NC2CCCCC2)cc1)C(=O)O
inactive: outcome [1] | outcome [4] | Potency [5] | Potency [7] | outcome [8] | Potency [9] | outcome [10]
active: Potency [2] 31.6 µM | Potency [3] 3.98 µM | Potency [6] 14.1 µM

Cc1ccc(N(CC2=NCCN2)c2cccc(O)c2)cc1
active: Potency [5] 3.16 µM and 794 nM
inactive: outcome [1] | Potency [11] | outcome [8] | Potency [12] | outcome [10]

Cn1cnc([N+](=O)[O-])c1Sc1ncnc2nc[nH]c12
inactive: outcome [13] | outcome [14] | outcome [15] | outcome [16] | outcome [1] | Potency [6] | outcome [8] | outcome [10] | outcome [18]
inactive and 2.51 µM (active): Potency [12]
active: Potency [11] 1.58 µM | Potency [17] 39.8 µM

O=c1[nH]cnc2[nH]ncc12
inactive: outcome [13] | outcome [14] | outcome [15] | outcome [16] | outcome [1] | Potency [2] | Potency [3] | Potency [5] | Potency [7] | Potency [11] | outcome [8] | Potency [17] | Potency [12] | outcome [10] | outcome [18]

N=c1nc(N2CCCCC2)cc(N)n1O
inactive: outcome [1] | Potency [2] | Potency [5] | Potency [7] | Potency [11] | outcome [8] | Potency [12] | Potency [9] | outcome [10]

NC(N)=NC(=O)c1nc(Cl)c(N)nc1N
inactive: outcome [13] | outcome [14] | outcome [15] | outcome [16] | outcome [1] | Potency [3] | Potency [6] | Potency [11] | outcome [8] | Potency [12] | outcome [10] | outcome [18]

C[C@]12CCC(=O)C=C1CC[C@@H]1[C@@H]2[C@@H](O)C[C@@]2(C)[C@H]1CC[C@]2(O)C(=O)CO
inactive: outcome [1] | outcome [4] | outcome [8] | outcome [10]
active: Potency [6] 0.0141 µM

CCCC(CCC)C(=O)O
inactive: outcome [13] | outcome [14] | outcome [15] | outcome [16] | outcome [1] | Potency [3] | Potency [11] | outcome [8] | Potency [17] | Potency [12] | outcome [10] | outcome [18]

O=C1CCc2cc(OCCCCc3nnnn3C3CCCCC3)ccc2N1
inactive: outcome [1] | outcome [4] | Potency [5] | Potency [7] | Potency [11] | Potency [12] | outcome [10]

CC(=O)Oc1ccccc1C(=O)O
inactive: outcome [13] | outcome [14] | outcome [15] | outcome [16] | outcome [1] | Potency [2] | Potency [3] | Potency [5] | Potency [7] | Potency [11] | outcome [8] | Potency [17] | Potency [12] | outcome [10] | outcome [18]

Nc1nc2c(ncn2COCCO)c(=O)[nH]1
inactive: outcome [1] | Potency [3] | outcome [8] | Potency [12] | outcome [10]

NS(=O)(=O)c1cc2c(cc1Cl)NC=NS2(=O)=O
inactive: outcome [13] | outcome [14] | outcome [15] | outcome [16] | outcome [1] | Potency [11] | activation [19] 13.9% and 2.11% and -1.51% | outcome [8] | Potency [17] | Potency [12] | outcome [10] | outcome [18]

Nc1ccc(S(=O)(=O)Nc2ccnn2-c2ccccc2)cc1
active: Potency [6] 7.08 µM
inactive: outcome [1] | outcome [4] | Potency [7] | Potency [11] | Potency [12] | outcome [10]

NNCCc1ccccc1
inactive: outcome [1] | outcome [4] | Potency [11] | outcome [8] | Potency [12] | outcome [10]
active: Potency [5] 6.31 µM and 2.51 µM | Potency [7] 794 nM and 316 nM

Cc1oncc1C(=O)Nc1ccc(C(F)(F)F)cc1
inactive: outcome [1] | outcome [4] | Potency [5] | Potency [6] | Potency [7] | Potency [11] | Potency [12] | outcome [10]
